Laboratory results from PubChem BioAssay (NCI).
About 79,000 compounds went through this panel and 15% of them were active in at least one assay; those are over-represented in the sample as a whole. Activity calls are given as the source filed them. Rule as the data show it: active = growth inhibition above about 70%; inactive = the rest.

What was measured:
[1] = NCI Yeast Anticancer Drug Screen. Data for the rad52 strain (AID 147);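 also: 0% = growth of vehicle-treated control cultures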; details: S. cerevisiae rad52 mutant growth inhibition, hits give high values
In short: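 Genetically altered yeast (DNA damage repair defect) treated with compound; inhibition calculated relative to vehicle.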

[2] = NCI Yeast Anticancer Drug Screen. Data for the wt1 strain (AID 149);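 also: 0% = growth of vehicle-treated wt1 cultures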; details: S. cerevisiae wt1 strain (SPY 50644) growth inhibition, hits give high values
In short: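 Each compound is tested on wt1 yeast and the loss of growth versus vehicle gives the inhibition value.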

[3] = NCI Yeast Anticancer Drug Screen. Data for the rad50EPP+ strain (AID 151);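 also: 0% = growth of vehicle-treated control cultures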; details: S. cerevisiae rad50 mutant strain, hits give high values
In short: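 Strain rad50EPP+; compound exposure; % growth inhibition vs vehicle.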

[4] = NCI Yeast Anticancer Drug Screen. Data for the rad50 strain (AID 155);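 also: 0% = growth of vehicle-only cultures of the same strain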; details: S. cerevisiae rad50 strain growth inhibition, hits give high values
In short: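 Vehicle-treated cultures provide the reference for the growth inhibition reported for compound-exposed, repair-deficient yeast.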

[5] = NCI Yeast Anticancer Drug Screen. Data for the mec2-1 strain (AID 157); details: S. cerevisiae mec2-1 strain, hits give high values
In short: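 Cells of the genetically defined mec2-1 yeast strain are incubated with test compound. Inhibition of growth is calculated against vehicle-treated controls.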

[6] = NCI Yeast Anticancer Drug Screen. Data for the rad14 strain (AID 159);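 also: 0% = growth of vehicle-treated control cultures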; details: S. cerevisiae rad14 strain growth inhibition, hits give high values
In short: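 Inhibition of growth is reported for a repair-deficient yeast mutant following compound treatment, calculated relative to cultures that received vehicle.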

[7] = NCI Yeast Anticancer Drug Screen. Data for the sgs1 mgt1 strain (AID 161);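 also: 0% = growth of cultures given vehicle only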; details: S. cerevisiae sgs1 mgt1 strain, hits give high values
In short: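 Read-out: growth inhibition vs vehicle controls. Cells: mutant yeast strain deficient in DNA damage repair.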

[8] = NCI Yeast Anticancer Drug Screen. Data for the CLN2oe strain (AID 163);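 also: 0% = growth of vehicle-only control cultures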; details: S. cerevisiae CLN2oe strain, hits give high values
In short: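 Strain altered in cell-cycle control, incubated with compound; growth compared to solvent-treated controls.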

[9] = NCI Yeast Anticancer Drug Screen. Data for the cln2 rad14 strain (AID 165);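 also: 0% = growth equal to vehicle treated cultures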; details: S. cerevisiae cln2 rad14 strain, hits give high values
In short: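 The screen exposed genetically defined yeast (cln2 rad14) to test compounds and scored growth inhibition relative to vehicle-treated controls.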

[10] = NCI Yeast Anticancer Drug Screen. Data for the bub3 strain (AID 167); details: S. cerevisiae bub3 mutant strain, hits give high values
In short: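 Mutant yeast screening strain plus compound; vehicle-treated cultures serve as the 0% inhibition reference.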

[11] = NCI Yeast Anticancer Drug Screen. Data for the wt2 strain (AID 169); details: S. cerevisiae wt2 strain growth inhibition, hits give high values
In short: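 Steps: yeast strain treated with compound; growth recorded; inhibition calculated relative to cultures given vehicle alone.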

[12] = NCI Yeast Anticancer Drug Screen. Data for the mlh1 strain (AID 171);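 also: 0% = growth of vehicle-treated control cultures of the same strain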; details: S. cerevisiae mlh1 strain growth inhibition, hits give high values
In short: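 Yeast screen: mutant strain plus compound, growth scored against vehicle control wells.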

[13] = NCI Yeast Anticancer Drug Screen. Data for the sgs1 strain (AID 173);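 also: 0% = growth of vehicle-only control cultures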; details: S. cerevisiae sgs1 mutant, hits give high values
In short: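 Inhibition of yeast growth served as the measure. The mutant strain was treated with each compound, and growth was normalised to cultures receiving vehicle alone.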

[14] = NCI Yeast Anticancer Drug Screen. Data for the mlh1 rad18 strain (AID 175); details: S. cerevisiae mlh1 rad18 strain growth inhibition, hits give high values
In short: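 Compound-treated yeast growth, normalised to vehicle controls. Strain bears defined DNA repair mutations.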

[15] = at 5.0 µM (retest, dose inferred, filed as 0.5)
[16] = at 50.0 µM (retest, dose inferred, filed as 5.0)

Measured: growth inhibition

O=[N+]([O-])c1c(/C=N/Nc2ccccc2)oc(-c2ccc3c(c2)OCO3)c1-c1ccc2c(c1)OCO2
active: [1]; at 100.0 µM 88% | [4]; [15] 88% | [4]; [16] 88% | [4]; at 50.0 µM 80.3% | [4]; at 100.0 µM 86% | [5]; at 50.0 µM 88.2% | [5]; at 100.0 µM 81% | [6]; at 100.0 µM 91% | [7]; [15] 87% | [7]; [16] 87% | [7]; at 50.0 µM 83% | [8]; at 100.0 µM 77% | [9]; at 50.0 µM 86.8% | [10]; at 50.0 µM 82.5% | [11]; at 100.0 µM 88% | [12]; at 100.0 µM 73% | [13]; at 100.0 µM 89% | [14]; at 50.0 µM 84.2%
inactive: [1]; at 1.2 µM 0% | [1]; at 3.7 µM 6% | [1]; at 11.0 µM 20% | [1]; at 33.0 µM 67% | [2]; at 1.2 µM -1% | [2]; at 3.7 µM 0% | [2]; at 11.0 µM -1% | [2]; at 33.0 µM 19% | [2]; at 100.0 µM 62% | [3]; at 1.2 µM -4% | [3]; at 3.7 µM 1% | [3]; at 11.0 µM 11% | [3]; at 33.0 µM 31% | [3]; at 100.0 µM 46% | [4]; at 1.2 µM -1% | [4]; at 3.7 µM 2% | [4]; at 11.0 µM 7% | [4]; at 33.0 µM 56% | [5]; at 1.2 µM 0% | [5]; at 3.7 µM 0% | [5]; [15] 8% | [5]; at 11.0 µM 8% | [5]; at 33.0 µM 37% | [5]; [16] 8% | [6]; at 1.2 µM 0% | [6]; at 3.7 µM -2% | [6]; at 11.0 µM 2% | [6]; at 33.0 µM 20% | [8]; at 1.2 µM -1% | [8]; at 3.7 µM 4% | [8]; at 11.0 µM 9% | [8]; at 33.0 µM 46% | [9]; [15] -17% | [9]; [16] -17% | [10]; at 1.2 µM -9% | [10]; at 3.7 µM -8% | [10]; [15] -21% | [10]; at 11.0 µM 8% | [10]; at 33.0 µM 39% | [10]; [16] -21% | [10]; at 100.0 µM 60% | [11]; at 1.2 µM 0% | [11]; at 3.7 µM 1% | [11]; at 11.0 µM 5% | [11]; at 33.0 µM 44% | [12]; at 1.2 µM -3% | [12]; at 3.7 µM -2% | [12]; at 11.0 µM 3% | [12]; at 33.0 µM 36% | [13]; at 1.2 µM -2% | [13]; at 3.7 µM -2% | [13]; at 11.0 µM 7% | [13]; at 33.0 µM 65% | [14]; [15] 38% | [14]; [16] 38%
